Giardia killer: kills Giardia lamblia; activity change, % at 7.66 µM, hits read low; AID 540267; 340,000 tested, 0.15% active; Giardia lamblia trophozoite viability; in the data active = activity change below about -80%; inconclusive = between about -30% and that limit;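 also: parasites exposed to compound for two days anaerobically before the ATP read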
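Anaerobic 48 hrs incubation at 37 deg C of 100 trophozoites/well with test compounds; ATPLite 1-Step luminescence, 15-30 min RT, reports cellular ATP as viability.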
ASM inhibitor: blocks human secretory acid sphingomyelinase | P17405 | placental ASM, HMU-PC fluorogenic substrate, 60 min | Potency, µM (top dose mostly 57.5 µM), most hits filed as inhibitors | 340,000 tested, 0.006% active | AID 504937
Target sequence (P17405 47-631 limits assumed): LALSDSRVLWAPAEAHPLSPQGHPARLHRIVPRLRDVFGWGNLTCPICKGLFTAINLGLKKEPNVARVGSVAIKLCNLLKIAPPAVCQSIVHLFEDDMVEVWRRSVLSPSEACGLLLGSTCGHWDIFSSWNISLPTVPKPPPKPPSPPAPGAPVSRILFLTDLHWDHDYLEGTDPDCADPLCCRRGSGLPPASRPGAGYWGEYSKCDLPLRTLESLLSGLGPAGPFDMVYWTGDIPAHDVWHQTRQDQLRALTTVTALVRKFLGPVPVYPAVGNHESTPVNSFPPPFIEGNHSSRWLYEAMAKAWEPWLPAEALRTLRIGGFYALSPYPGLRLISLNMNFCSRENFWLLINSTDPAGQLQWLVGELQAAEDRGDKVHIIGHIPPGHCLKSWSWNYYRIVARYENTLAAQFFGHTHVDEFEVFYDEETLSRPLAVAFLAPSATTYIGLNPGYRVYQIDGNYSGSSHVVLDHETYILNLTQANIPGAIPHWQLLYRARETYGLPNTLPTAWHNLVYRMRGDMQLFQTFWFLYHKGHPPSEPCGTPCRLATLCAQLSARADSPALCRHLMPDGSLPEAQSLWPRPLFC
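Human placenta-derived ASM enzyme was preincubated with compound for 10 minutes at room temperature, then given fluorogenic substrate HMU-PC0 (9 uM final) for 60 minutes at 37 °C; a pH 10 stop preceded fluorescence reading at Ex 386/Em 447 nm.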
SW480 rereplic: DNA re-replication induction in SW480 cells; 340,000 tested, 1.8% active; Potency, µM (titrated, usually from 46.1 µM), actives largely listed as activators; SW480 DNA re-replication, Hoechst DNA content imaging, 48 h; AID 624297; also: nearly all actives have a fitted effect of over 55% in size
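DNA re-replication was detected as more nuclei of elevated Hoechst intensity after 48 hr exposure to compound (23 nL pinned per well of 250 cells).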
KB-V1 MDR tox: kills drug-selected multidrug resistant KB-V1 cells; KB-V1 MDR cells viability, CellTiter-Glo, 72 h; Potency, µM (series often up to 46.1 µM), hits mostly cytotoxic; 400,000 tested, 3.4% active; AID 1347076; also: nearly all actives have a fitted effect of over 60% in size
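KB-V1 MDR subline cells in DMEM (phenol-red free, 10% FBS) exposed to compounds in qHTS concentration series for 72 h at 37 degrees C. Viability read by CellTiter-Glo luminescence; concentration-effect curves fitted after normalization and correction.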
KB-3-1 cytotox: KB-3-1 parental cell cytotoxicity; 400,000 tested, 1.4% active; KB-3-1 viability, CellTiter-Glo ATP luminescence, 72 h; Potency, µM (highest dose often 46.1 µM), usual class: cytotoxic; also: nearly all actives have a fitted effect of over 60% in size
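KB-3-1 cells, DMEM (no phenol red) + 10% FBS; compound by pin transfer, 72 h, 37 °C. Readout: CellTiter-Glo luminescence after 10 min. Data normalized, curve-fitted.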
MCF10A rerep: DNA re-replication induction in MCF 10a cells | MCF 10A DNA re-replication, Hoechst nuclear intensity, 48 h | Potency, µM (series often up to 46.1 µM), actives largely listed as activators | 350,000 tested, 2.9% active; also: nearly all actives have a fitted effect of over 50% in size
Numbers stand for hits; - = inactive; ? = inconclusive; . = no result given; ! = repeats disagree; [ ] = remark or other dose. This is a sample that favours compounds with a hit; in the whole collection about 6.9% have one here. Unless noted, calls follow the shape of the dose curve; as a rule, active = well fitted curve in the direction sought with a large enough effect; inconclusive = small, poorly fitted or top-dose-only effect, or another doubt; inactive = no such curve, though single readings can be large; an effect the other way counts as inactive or inconclusive.

SMILES	Giardia killer	ASM inhibitor	SW480 rereplic	KB-V1 MDR tox	KB-3-1 cytotox	MCF10A rerep
CCN(CCNc1ccc([N+](=O)[O-])c2cccnc12)S(=O)(=O)c1ccccc1	-	-	-	-	-	-
Cc1ccc(-n2c(O)c(/C=C3/C(c4ccccc4)=Nc4ccccc43)c(=O)[nH]c2=O)cc1	-	-	3.7µM	?	3.7µM	5.2µM
COc1ccc(CN2CCN(C(=O)COc3cccc(C)c3)CC2)c(OC)c1	-	-	?	2.3µM	-	-
CCOC(=O)Cc1csc(NC(=O)c2c(O)c3ccccc3n(CCC(C)C)c2=O)n1	-	-	-	8.2µM	?	-
CC(C)(O)[C@H]1O[C@H]2CC[C@@]3(C)[C@@](O)(CC[C@H]4Cc5c([nH]c6ccccc56)[C@@]43C)C2=CC1=O	-	-	0.731µM	-	-	?
COC(=O)[C@@]1(Cc2ccccc2)[C@H]2C(=O)N(Cc3ccccc3)C(=O)[C@H]2[C@H]2CN=C(SCc3ccc(C#N)cc3)N21	-	-	?	-	-	-
O=C(Nc1ccc2c(c1)OCO2)c1cccn(Cc2ccc(F)cc2)c1=O	.	.	.	-	-	.
NCCNc1ccc([N+](=O)[O-])c2cccnc12	-	-	-	-	?	0.651µM
O=C1NC(=O)N(c2ccccc2)C(=O)/C1=C\c1ccc([N+](=O)[O-])s1	-	-	20.6µM	-	-	?
Cc1cc2c(C(F)(F)F)cc(=O)oc2c2c1NCCC2	-	-	?	-	-	-
CC(=O)OC1CC2(O)C3CCC4CC(O)CCC4(C)C3CCC2(C)C1C1=CC(=O)OC1 (stereo not given)	-	-	1.64µM	?	0.184µM	?
COc1ccc(-c2nc3ccc(C(=O)N4CCC5(CC4)OCCO5)cc3nc2-c2ccc(OC)cc2)cc1	-	-	23µM	-	-	?
Cc1oc2cc3oc(=O)c(CCC(=O)N4CCCCC4)c(C)c3cc2c1C	.	.	.	-	-	.
O=[N+]([O-])c1oc2ccc3ccccc3c2c1CCO	-94.8	-	?	5.8µM	?	5.17µM
CCOC(=O)[C@]12Cc3cc(Cl)ccc3[C@H]1N(C)C(=O)c1ccccc12	.	.	.	-	?	.
O=C(Nc1ccc2c(c1)OCCO2)c1cccn(Cc2cccc([N+](=O)[O-])c2)c1=O	.	.	.	-	-	.
CC1=Nc2ccccc2/C1=C/c1c(O)n(C)c(=O)[nH]c1=O	-	-	-	-	-	-
O=C(/C=C/c1ccc(F)cc1)NNC(=O)CCN1CCN(Cc2ccccc2)CC1	-	-	?	-	?	10µM
CC(C)Nc1ccc(Nc2ccccc2)cc1	-	.	23.7µM	-	18.4µM	?
CCC/C=C/C=C/C(=O)OC1/C(=C/C(=O)OC)CC2CC(C(C)O)OC(=O)CC(O)CC3CC(OC(C)=O)C(C)(C)C(O)(CC4C/C(=C/C(=O)OC)CC(/C=C\C(C)(C)C1(O)O2)O4)O3 (stereo not given)	.	.	?	.	.	-
O=C1CN(O)C(c2ccccc2Cl)=c2cc(Br)ccc2=N1	-	-	-	-	-	23µM
COc1cccc(-n2c(/C=C/c3cccc(C)c3)nc3ccccc3c2=O)c1	.	.	.	-	-	.
O=C(CS(=O)C(c1ccccc1)c1ccccc1)NO (stereo not given)	.	.	-	.	.	-
CC(C)CCCn1c(O)c(/C=C2/C=CC=N2)c(=O)[nH]c1=O	-	-	13µM	?	16µM	18µM
Oc1ccc2c3c1OC1c4[nH]c5ccccc5c4C[C@@]4(O)C(C2)N(CC2CC2)CC[C@]314 (stereo not given in full)	-	-	-	-	-	?
SMILES	Giardia killer	ASM inhibitor	SW480 rereplic	KB-V1 MDR tox	KB-3-1 cytotox	MCF10A rerep
CNC(=O)Oc1cccc(-c2cn3cc(OC(=O)NC)ccc3n2)c1	-	-	-	-	-	-
COc1ccc(F)cc1CN1CCN(C(=O)CCC(=O)Nc2nnc(CC(C)C)s2)CC1	-	-	?	-	-	18µM
CCc1ccc(N2C(=O)NC(=O)/C(=C\C=C\c3ccco3)C2=O)cc1	-	-	18.4µM	?	?	23.1µM
CC(C)C(=O)c1cn(Cc2ccc(C#N)cc2)c2ccccc12	-	-	-	-	?	-
CSc1ccc(Cl)c(C(=O)OCC(=O)N2CCN(C(=O)c3ccco3)CC2)c1	-	-	?	?	-	-
CCCCn1c(O)c(C(CC)=NCc2ccc(F)cc2)c(=O)[nH]c1=O	-	-	-	10µM	?	-
CC(=O)[C@H]1[C@H](C#N)C[C@H]2[C@@H]3CC=C4C[C@@H](O)CC[C@]4(C)[C@H]3CC[C@@]21C	-	-	?	?	?	-
CCCCn1c(O)c(C(C)=NCc2ccc(F)cc2)c(=O)[nH]c1=O	-	-	-	-	-	-
C=C1CC2C(CC[C@]3(C)C(=O)CCC23)[C@]2(C)C=CC(=O)C=C12 (stereo not given in full)	.	.	-	.	.	-
CCCCn1c(=O)c(C(=O)Nc2ccccc2N)c(O)c2ccccc21	-	-	-	?	-	-
CC(C)CCNC(=O)c1c(N)n(CC2CCCO2)c2nc3ccccc3nc12 (stereo not given)	-	-	5.2µM	?	?	2.3µM
O=c1c2ccccc2nc(/C=C/c2ccc(O)cc2)n1-c1ccccc1O	-	-	-	-	21µM	21µM
Cc1nonc1OCCNc1ccc([N+](=O)[O-])c2cccnc12	-	-	0.517µM	?	-	-
O=C1C=C(N2CC2)c2ccccc2C1=O	.	.	.	-	21µM	.
c1ccc(C(c2ccccc2)N2CCN(c3ccc4ccccc4n3)CC2)cc1	-	-	-	-	-	?
Cc1cccc(-n2c(O)c(/C=C3/C(c4ccccc4)=Nc4ccccc43)c(=O)[nH]c2=O)c1	-	-	3.7µM	?	5.2µM	3.7µM
COc1ccc(C[C@H]2NC[C@H](O)[C@H]2OC(C)=O)cc1	?	-	-[1.84 µM]	0.41µM	0.33µM	?
CCOC(=O)[C@]12Cc3cc(Cl)ccc3[C@H]1N(CC(=O)OC)C(=O)c1ccccc12	.	.	.	12µM	3.7µM	.
